Bioassay records from PubChem.
NR3A LBD binder = NR3A (human) ligand-binding domain modulation; NR3A LBD differential scanning fluorimetry, Tm shift; 0% = protein alone, 100% = glycine-bound protein; Tm shift relative to glycine control, % at 25 µM; 2.5% of 340,000 active;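 active = melting temperature shift of at least 10% of the positive control shift, at one fixed dose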
proKLK7 act = proKLK7 (human) activation, primary screen. activation, % at 7 µM. purified proKLK7, EDANS-DABCYL substrate fluorescence; 100% is mature enzyme control, 0% vehicle. P49862. AID 652039. 0.9% of 370,000 active;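 active = activation above the mean of all tested compounds plus 3 SD, computed per campaign excluding outliers beyond control limits, cut at about 13% in these data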
FAS-TE inh = FAS thioesterase (human) inhibition; P49327; recombinant FAS-TE, OMFH fluorogenic substrate, fluorescence endpoint; inhibition, % at 15 µM; 0.67% of 360,000 active; AID 602261;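 active = compounds whose normalised, plate-corrected inhibition of enzyme fluorescence in the single-dose primary screen is 50% or more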
ADAM10 inh = inhibitors of human ADAM10. AID 720582. recombinant ADAM10, EDANS/DABCYL FRET peptide cleavage, 3 h. inhibition, % at 7 µM. 0.62% of 370,000 active. O14672;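 active = inhibition above a per-campaign cutoff equal to the mean of compounds falling between control-based bounds plus 3 SD, cut at about 20% in these data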
ADAM17 inh = inhibitors of human ADAM17; inhibition, % at 6.95 µM; P78536; recombinant ADAM17, EDANS/DABCYL FRET peptide cleavage; 0.83% of 370,000 active;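 active = inhibition above the mean of compounds lying between control limits plus 3 SD, set per campaign, cut at about 8.5% in these data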
A number is an active result; 0 = inactive; - = no result given. Only some compounds are listed: those with a hit (about 4.6% of all), similar ones and a draw of the others.

SMILES	NR3A LBD binder	proKLK7 act	FAS-TE inh	ADAM10 inh	ADAM17 inh
CC(C)CCNC(=O)[C@H]1COC(O)([C@H](Cc2ccccc2)NC(=O)[C@@H](NC(=O)OCc2ccccc2)C(C)C)CN1C (some centres undefined)	-	-	-	0	0
CCOC(=O)c1c(N)sc(C(=O)N(C)C)c1C	11	0	0	0	0
Cc1cc(C)nc(SCC(=O)n2c3c(c4ccccc42)CCCC3)n1	13	0	0	0	0
Cc1cc([N+](=O)[O-])c2[nH]c(C(=O)N/N=C/c3ccccc3C(=O)O)c(-c3ccccc3)c2c1	29.2	0	0	0	0
CCCCC[C@H](C)N1C[C@H](COCc2ccccc2)Oc2cc(N3CC[C@H](O)C3)ccc2S1(=O)=O	-	0	0	0	0
Cc1cn(-c2cc(C(=O)Nc3ccc(C)c(NC(=O)C(=O)c4c[nH]c5ccccc45)c3)cc(C(F)(F)F)c2)cn1	12	0	0	0	0
CCOC(=O)[C@]12CCCC=C1N(Cc1ccc(OC)cc1)C(=O)[C@@H]2CC(=O)N1CCN(C(=O)C2CC2)CC1	-	0	-	0	0
COc1ccc(CCNC(=O)Cn2ncc3c2-c2cc(C)ccc2OC3)cc1	-	0	-	0	0
Cc1cccnc1NC(=O)c1csnn1	10.3	0	0	0	0
O=C(N/N=C/c1ccc([N+](=O)[O-])cc1)c1ccc(COc2ccccc2-c2ccccc2)cc1	16	0	0	0	0
Cc1c(C(=O)Nc2ccc(-n3cnnn3)cc2)oc2ccccc12	27	0	0	0	0
O=C(Nc1ccccc1Cl)c1ccccc1Oc1ccc(C(F)(F)F)cc1[N+](=O)[O-]	12	0	0	0	0
Cc1nn(-c2ccccc2)c2sc(C(=O)N3CCN(S(=O)(=O)c4ccc(Br)s4)CC3)cc12	-	0	-	0	0
COc1ccc2c(c1)[C@H]1[C@H](CO2)[C@H](c2ccccc2)[C@]2(C)C(=O)N(Cc3ccc(C)cc3)CC(=O)N12	0	-	63	-	-
O=C(CN1C(=O)CCSc2ccccc21)Nc1ccc(Cl)c(Cl)c1	-	0	-	0	0
O=C(Nc1nccs1)c1ccccc1N=Cc1ccccc1	0	42	0	0	0
COc1ccc(Br)cc1/C=C(\C(=O)O)c1ccc(S(=O)(=O)N2CCCC2)s1	0	0	0	0	0
NC(=O)[C@@H]1CC2(CC(c3cccc(NC(=O)COc4ccc(Cl)cc4)c3)=NO2)CN1C(=O)COc1ccc(Cl)cc1 (some centres undefined)	23	0	0	0	0
Cc1ccc(-n2c(SCC(=O)Nc3ccc(OCc4ccccc4)cc3)nnc2-c2cnccn2)cc1	-	0	-	0	0
CCN(CC)CC(=O)Nc1c(C)cc(C)cc1C	10.2	-	-	-	-
C[C@H]1COc2cccc(N3CCCC3)c2S(=O)(=O)N1C	-	0	-	0	0
O=C(COC(=O)c1ccc2[nH]c3c(c2c1)CCCC3)Nc1ccccc1	22	0	0	0	0
Cc1cccc(N(CC(=O)N/N=C/c2cc([N+](=O)[O-])ccc2Cl)S(C)(=O)=O)c1C	0	-	51	-	-
Nn1c(SCC(=O)Nc2ccccc2-c2ccccc2)nnc1-c1n[nH]c2c1CCC2	-	0	-	0	0
COC(=O)[C@]12C[C@H](CC(=O)N3CCOCC3)C(=O)N(Cc3ccccc3)C1=C[C@H](C(C)C)O[C@@H]2C1CC1	-	0	-	0	0
SMILES	NR3A LBD binder	proKLK7 act	FAS-TE inh	ADAM10 inh	ADAM17 inh
CCCOC(=O)c1c(-c2ccc(OC)cc2)oc2ccc(-c3ccc(OC)nc3)cc12	14.8	0	0	0	0
CC(Oc1ccc2c3c(c(=O)oc2c1)CCCC3)C(=O)NCC1CCC(C(=O)O)CC1 (centres undefined)	0	0	0	0	0
O=c1[nH]c(/C=C2\C=Nc3ccccc32)c(O)n1Cc1ccccc1F	10.3	0	0	0	0
CN1C/C(=C/c2ccccc2)N2C(=O)C[C@@H](c3ccccc3)N=C12	-	0	-	0	0
CCOC(=O)[C@]12CCCC=C1N(CCCOC)C(=O)[C@@H]2CC(=O)NCc1cccc(C(F)(F)F)c1	-	0	-	0	0
CCN(CC)CCn1c(-c2ccc(C)cc2)nc(=S)c2c1CC(C)(C)OC2	14	0	0	0	0
COc1cccc(Oc2cn[nH]c2-c2ccc(OC)cc2O)c1	22	0	0	0	0
CC(=O)c1c(C)[nH]c(C(=O)Nc2ccccc2C)c1C	-	-	-	0	0
CC(C)(C)C1CCC2(CC1)C(C#N)=C(SCC(=O)NC1CCCCC1)NC(=O)C2C#N (centres undefined)	12	0	0	0	0
COP(=O)(CC(=O)OC(C)(C)C)C(CC(C)C)NC(=O)OCc1ccccc1 (centres undefined)	-	0	-	0	0
O=C(Nc1ccccn1)N1CCOCC1	0	0	0	0	0
CCCc1c(C(=O)N/N=C/c2cccnc2)nnn1-c1nonc1N	32	0	0	0	0
COc1cc(/C=N/O)ccc1Oc1ccc([N+](=O)[O-])cc1[N+](=O)[O-]	0	0	0	0	0
COc1ccc(Cn2c(C(F)(F)F)ccc(C(N)=O)c2=O)cc1	0	0	0	0	0
Cc1ccc(-c2nnc(SCC(=O)Nc3ccc(Oc4ccccc4)cc3)n2-c2ccc(Cl)cc2)cc1	-	0	-	0	0
COc1ccccc1CN(C)C(=O)C1CCCN(c2nc3ccccc3o2)C1 (centres undefined)	-	0	-	0	0
O=C(O)c1ccc(-c2ccc(/C=N/Nc3ccc([N+](=O)[O-])cc3)o2)cc1	10	0	0	0	0
C=CCOC/C=C/C#CCN(Cc1ccc(OC)cc1OC)C(=O)Nc1ccccc1	-	0	-	0	0
COC(=O)c1cc(-c2cccc3ccccc23)c(=O)n2c1CCC2	-	0	-	0	0
CC1CC(C)CN(C(=O)COC(=O)c2cccc([N+](=O)[O-])c2)C1 (centres undefined)	0	0	0	0	0
NC(=O)c1cccc(NC(=O)Nc2ccc(Cl)cc2)c1	24	0	0	0	0
O=C(Nc1ccc(Cl)cc1)Nc1cccc2nsnc12	21	0	0	0	0
CN(C)CCNC=C(C(=O)Nc1ccc(Cl)cc1Cl)C(=O)Nc1ccc(Cl)cc1Cl	13	0	0	0	0
Cc1cc(C(=O)O)c(C)o1	-	0	-	0	0
CC(=O)Nc1ccc(OCC(=O)c2cc(C)ccc2C)cc1	0	0	0	0	0
SMILES	NR3A LBD binder	proKLK7 act	FAS-TE inh	ADAM10 inh	ADAM17 inh
O=C(NCCNC(=O)Nc1ccc(Cl)cc1)Nc1ccc(Cl)cc1	22	0	0	0	0
Nc1ccc(C(=O)Nc2ccc(NC(=O)c3ccco3)c(O)c2)cc1	22	0	0	0	0
Nc1[nH]n(-c2ccccc2)c(=O)c1N=Nc1ccccc1[N+](=O)[O-]	21	0	0	0	0
Cc1ccc(Nc2nnc(SCC(=O)c3ccc(O)cc3O)s2)cc1	26	0	0	0	0
OCc1ncc(-c2ccccc2)s1	10.3	0	0	0	0
OC(CNCCC1C=Nc2ccccc21)Cn1c2ccc(Cl)cc2c2cc(Cl)ccc21 (centres undefined)	27.5	0	0	0	0
COC(=O)C1=C[C@@H]([C@@H](C)[C@H](OC)c2ccccc2Br)[C@@H]2OCCC[C@H]12	-	0	-	0	0
O=C(Nc1cc([N+](=O)[O-])ccc1O)c1cccc(C(=O)Nc2cc([N+](=O)[O-])ccc2O)c1	25	0	0	0	0
Cc1c(CCC(=O)NC2CC2)c(=O)oc2c(C)c(O)ccc12	0	-	0	-	-
Cc1ccc(NC(=O)CN(c2ccc(Cl)cc2)S(=O)(=O)c2cc([N+](=O)[O-])ccc2Cl)cc1	0	0	0	0	0
O=C(CSc1nc2ccccc2o1)Nc1ccc(Cl)cc1	19	0	0	0	0
O=C(Nc1ccc(F)cc1)Oc1ccc[nH]c1=O	12	0	0	0	0
